Reference: PubChem BioAssay (NCI)
About 79,000 compounds went through this panel and 15% of them were active in at least one assay; those are over-represented in the sample as a whole. Active and inactive are the calls of the source. Cut-off read from the data, not from the text of the source: active = growth inhibition above about 70%; inactive = the rest.

What was measured:
[1] = NCI Yeast Anticancer Drug Screen. Data for the rad52 strain (AID 147);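 note: 0% = growth of vehicle-treated control cultures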; conditions: S. cerevisiae rad52 mutant growth inhibition, active compounds read high
In short: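 Here a repair-compromised yeast strain receives each compound; its growth is then quantified and normalised to vehicle-only controls.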

[2] = NCI Yeast Anticancer Drug Screen. Data for the wt1 strain (AID 149);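 note: 0% = growth of vehicle-treated wt1 cultures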; conditions: S. cerevisiae wt1 strain (SPY 50644) growth inhibition, active compounds read high
In short: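 Each compound is tested on wt1 yeast and the loss of growth versus vehicle gives the inhibition value.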

[3] = NCI Yeast Anticancer Drug Screen. Data for the rad50EPP+ strain (AID 151);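 note: 0% = growth of vehicle-treated control cultures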; conditions: S. cerevisiae rad50 mutant strain, active compounds read high
In short: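 Read-out is yeast growth inhibition relative to vehicle; cells used were the rad50EPP+ strain.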

[4] = NCI Yeast Anticancer Drug Screen. Data for the mgt1 strain (AID 153); conditions: S. cerevisiae mgt1 mutant growth inhibition, active compounds read high
In short: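 Measured: inhibition of mgt1 yeast growth by compound, normalized to vehicle-treated cultures.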

[5] = NCI Yeast Anticancer Drug Screen. Data for the rad50 strain (AID 155);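 note: 0% = growth of vehicle-only cultures of the same strain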; conditions: S. cerevisiae rad50 strain growth inhibition, active compounds read high
In short: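 Vehicle-treated cultures provide the reference for the growth inhibition reported for compound-exposed, repair-deficient yeast.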

[6] = NCI Yeast Anticancer Drug Screen. Data for the mec2-1 strain (AID 157); conditions: S. cerevisiae mec2-1 strain, active compounds read high
In short: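 Using mec2-1 yeast: add compound, measure growth, express inhibition versus vehicle-treated cultures.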

[7] = NCI Yeast Anticancer Drug Screen. Data for the rad14 strain (AID 159);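 note: 0% = growth of vehicle-treated control cultures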; conditions: S. cerevisiae rad14 strain growth inhibition, active compounds read high
In short: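 Inhibition of growth is reported for a repair-deficient yeast mutant following compound treatment, calculated relative to cultures that received vehicle.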

[8] = NCI Yeast Anticancer Drug Screen. Data for the sgs1 mgt1 strain (AID 161);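 note: 0% = growth of cultures given vehicle only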; conditions: S. cerevisiae sgs1 mgt1 strain, active compounds read high
In short: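 Percent growth inhibition was derived by comparing compound-exposed mutant yeast with vehicle-exposed cultures. The strain carries alterations in DNA damage repair.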

[9] = NCI Yeast Anticancer Drug Screen. Data for the CLN2oe strain (AID 163);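 note: 0% = growth of vehicle-only control cultures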; conditions: S. cerevisiae CLN2oe strain, active compounds read high
In short: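 Whole-cell yeast growth assay. A strain engineered for altered cell-cycle control received compound, and inhibition relative to vehicle-treated cultures was recorded.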

[10] = NCI Yeast Anticancer Drug Screen. Data for the cln2 rad14 strain (AID 165);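 note: 0% = growth equal to vehicle treated cultures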; conditions: S. cerevisiae cln2 rad14 strain, active compounds read high
In short: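 Yeast strain cln2 rad14, bearing defects in cell cycle control and DNA repair, serves as the test system; values reflect growth inhibition compared with vehicle.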

[11] = NCI Yeast Anticancer Drug Screen. Data for the bub3 strain (AID 167); conditions: S. cerevisiae bub3 mutant strain, active compounds read high
In short: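 Mutant yeast screening strain plus compound; vehicle-treated cultures serve as the 0% inhibition reference.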

[12] = NCI Yeast Anticancer Drug Screen. Data for the wt2 strain (AID 169); conditions: S. cerevisiae wt2 strain growth inhibition, active compounds read high
In short: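 Treated yeast vs. vehicle-treated yeast: growth inhibition determined.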

[13] = NCI Yeast Anticancer Drug Screen. Data for the mlh1 strain (AID 171);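 note: 0% = growth of vehicle-treated control cultures of the same strain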; conditions: S. cerevisiae mlh1 strain growth inhibition, active compounds read high
In short: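 A yeast strain with a defined genetic lesion serves as the test organism. Cultures receive compound or vehicle, and growth is measured.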

[14] = NCI Yeast Anticancer Drug Screen. Data for the sgs1 strain (AID 173);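 note: 0% = growth of vehicle-only control cultures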; conditions: S. cerevisiae sgs1 mutant, active compounds read high
In short: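 A genetically defined yeast mutant is incubated with the test compound, and its growth is compared to that of the same strain given vehicle.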

[15] = NCI Yeast Anticancer Drug Screen. Data for the mlh1 rad18 strain (AID 175); conditions: S. cerevisiae mlh1 rad18 strain growth inhibition, active compounds read high
In short: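 Steps: expose repair-defective yeast to compound; measure growth; express inhibition against vehicle-treated controls.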

[16] = NCI Yeast Anticancer Drug Screen. Data for the rad18 strain (AID 177); conditions: S. cerevisiae rad18 mutant growth inhibition, active compounds read high
In short: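 Measured value is growth inhibition of a yeast strain bearing a DNA repair alteration, referenced to vehicle-treated cells.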

[17] = at 5.0 µM (retest, dose inferred, filed as 0.5)
[18] = at 50.0 µM (retest, dose inferred, filed as 5.0)

Measured: growth inhibition

CSc1ccccc1[As](C)C
active: [1]; at 11.0 µM 84% | [1]; at 33.0 µM 99% | [1]; at 100.0 µM 99% | [2]; at 11.0 µM 88% | [2]; at 33.0 µM 99% | [2]; at 100.0 µM 99% | [3]; at 11.0 µM 74% | [3]; at 33.0 µM 98% | [3]; at 100.0 µM 99% | [4]; at 11.0 µM 75% | [4]; at 33.0 µM 99% | [4]; at 100.0 µM 99% | [5]; [17] 96% | [5]; at 11.0 µM 86% | [5]; at 33.0 µM 98% | [5]; [18] 99% | [5]; at 50.0 µM 99.3% | [5]; at 100.0 µM 99% | [6]; [17] 90% | [6]; at 11.0 µM 92% | [6]; at 33.0 µM 99% | [6]; [18] 99% | [6]; at 50.0 µM 99.5% | [6]; at 100.0 µM 99% | [7]; at 11.0 µM 87% | [7]; at 33.0 µM 99% | [7]; at 100.0 µM 100% | [8]; [17] 97% | [8]; [18] 99% | [8]; at 50.0 µM 99.5% | [9]; at 33.0 µM 99% | [9]; at 100.0 µM 98% | [10]; [18] 98% | [10]; at 50.0 µM 98.1% | [11]; at 11.0 µM 77% | [11]; at 33.0 µM 99% | [11]; at 50.0 µM 98.8% | [11]; at 100.0 µM 99% | [12]; at 11.0 µM 85% | [12]; at 33.0 µM 99% | [12]; at 100.0 µM 99% | [13]; at 11.0 µM 90% | [13]; at 33.0 µM 99% | [13]; at 100.0 µM 100% | [14]; at 11.0 µM 95% | [14]; at 33.0 µM 99% | [14]; at 100.0 µM 99% | [15]; [17] 97% | [15]; [18] 99% | [15]; at 50.0 µM 99.5%
inactive: [1]; at 1.2 µM 1% | [1]; at 3.7 µM 16% | [2]; at 1.2 µM -1% | [2]; at 3.7 µM 15% | [3]; at 1.2 µM 1% | [3]; at 3.7 µM 11% | [4]; at 1.2 µM -1% | [4]; at 3.7 µM 16% | [5]; at 1.2 µM 7% | [5]; at 3.7 µM -15% | [6]; at 1.2 µM 2% | [6]; at 3.7 µM 24% | [7]; at 1.2 µM 5% | [7]; at 3.7 µM 26% | [9]; at 1.2 µM -4% | [9]; at 3.7 µM -1% | [9]; at 11.0 µM 32% | [10]; [17] 27% | [11]; at 1.2 µM -6% | [11]; at 3.7 µM 13% | [11]; [17] 1% | [11]; [18] 50% | [12]; at 1.2 µM -1% | [12]; at 3.7 µM 21% | [13]; at 1.2 µM 1% | [13]; at 3.7 µM 20% | [14]; at 1.2 µM 4% | [14]; at 3.7 µM 34%

N#Cc1cc(N(CCCl)CCCl)c([N+](=O)[O-])cc1[N+](=O)[O-]
active: [1]; at 100.0 µM 85% | [4]; at 100.0 µM 87% | [5]; at 50.0 µM 87.4% | [6]; at 50.0 µM 88.8% | [7]; at 100.0 µM 88% | [8]; at 50.0 µM 90.3% | [9]; at 100.0 µM 71% | [10]; at 50.0 µM 79.5% | [11]; at 50.0 µM 84.9% | [11]; at 100.0 µM 79% | [12]; at 100.0 µM 80% | [13]; at 33.0 µM 70% | [13]; at 100.0 µM 92% | [14]; at 33.0 µM 82% | [14]; at 100.0 µM 92% | [15]; [18] 76% | [15]; at 50.0 µM 80.5% | [16]; at 3.7 µM 82% | [16]; at 11.0 µM 89% | [16]; at 33.0 µM 95% | [16]; at 100.0 µM 95%
inactive: [1]; at 1.2 µM 7% | [1]; at 3.7 µM 19% | [1]; at 11.0 µM 28% | [1]; at 33.0 µM 67% | [2]; at 1.2 µM -6% | [2]; at 3.7 µM 4% | [2]; at 11.0 µM -7% | [2]; at 33.0 µM 2% | [2]; at 100.0 µM 58% | [3]; at 1.2 µM 15% | [3]; at 3.7 µM 17% | [3]; at 11.0 µM 11% | [3]; at 33.0 µM 32% | [3]; at 100.0 µM 39% | [4]; at 1.2 µM -2% | [4]; at 3.7 µM -8% | [4]; at 11.0 µM -4% | [4]; at 33.0 µM 28% | [5]; at 1.2 µM -4% | [5]; at 3.7 µM -8% | [5]; [17] 5% | [5]; at 11.0 µM 10% | [5]; at 33.0 µM 40% | [5]; [18] 42% | [5]; at 100.0 µM 65% | [6]; at 1.2 µM 22% | [6]; at 3.7 µM 24% | [6]; [17] -43% | [6]; at 11.0 µM 23% | [6]; at 33.0 µM 28% | [6]; [18] 11% | [6]; at 100.0 µM 67% | [7]; at 1.2 µM 3% | [7]; at 3.7 µM 7% | [7]; at 11.0 µM 19% | [7]; at 33.0 µM 61% | [8]; [17] -19% | [8]; [18] 46% | [9]; at 1.2 µM 2% | [9]; at 3.7 µM 6% | [9]; at 11.0 µM -2% | [9]; at 33.0 µM 14% | [10]; [17] 11% | [10]; [18] 43% | [11]; at 1.2 µM 11% | [11]; at 3.7 µM 10% | [11]; [17] -11% | [11]; at 11.0 µM -7% | [11]; at 33.0 µM 31% | [11]; [18] 40% | [12]; at 1.2 µM 4% | [12]; at 3.7 µM 6% | [12]; at 11.0 µM 8% | [12]; at 33.0 µM 36% | [13]; at 1.2 µM 34% | [13]; at 3.7 µM 4% | [13]; at 11.0 µM 34% | [14]; at 1.2 µM 29% | [14]; at 3.7 µM 31% | [14]; at 11.0 µM 44% | [15]; [17] 21% | [16]; at 1.2 µM 64%

O=P(CCCCP(=O)(c1ccccc1)c1ccccc1)(c1ccccc1)c1ccccc1.[Cl][Sn]([Cl])([c]1ccccc1)[c]1ccccc1
active: [1]; at 11.0 µM 74% | [1]; at 33.0 µM 96% | [1]; at 100.0 µM 97% | [2]; at 33.0 µM 93% | [2]; at 100.0 µM 96% | [4]; at 11.0 µM 74% | [4]; at 33.0 µM 96% | [4]; at 100.0 µM 97% | [5]; at 11.0 µM 82% | [5]; at 33.0 µM 97% | [5]; [18] 98% | [5]; at 50.0 µM 85.7% | [5]; at 100.0 µM 97%
inactive: [1]; at 1.2 µM -4% | [1]; at 3.7 µM 26% | [2]; at 1.2 µM -6% | [2]; at 3.7 µM 3% | [2]; at 11.0 µM 26% | [3]; at 1.2 µM 8% | [3]; at 3.7 µM -1% | [3]; at 11.0 µM 2% | [3]; at 33.0 µM 14% | [3]; at 100.0 µM 15% | [4]; at 1.2 µM 13% | [4]; at 3.7 µM 24% | [5]; at 1.2 µM 26% | [5]; at 3.7 µM 24% | [5]; [17] 66% | [6]; at 1.2 µM 11% | [6]; at 3.7 µM 22%
